This note sets out measurements from PubChem BioAssay (NCATS).

Inconclusive results are not listed. Active and inactive are the calls of the source. Unless noted, calls follow the shape of the dose curve; as a rule, active = well fitted curve in either direction with a large enough effect (not every such curve was filed as active); inconclusive = small, poorly fitted or top-dose-only effect, or another doubt; inactive = flat fitted curve, though single readings scatter. Some results are limits rather than exact numbers.

For test [1], the target named is Lysosomal acid glucosylceramidase (Homo sapiens) (UniProt P04062). In words: Glucocerebrosidase-p2 (AID 348; in the data active = potency below about 10 µM; also: potency is read from the fitted curve at half-maximal effect). To be noted: purified GBA, blue fluorogenic substrate, 40 min. The procedure, abridged:
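Compounds titrated from 0.6 nM upwards against 0.2 nM enzyme in pH 5.9 citric acid/KH2PO4, taurocholate, tween-20; blue fluorogenic substrate 80 uM, 40 min room temperature, stopped and read Ex 365/Em 440 for AC50.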

A short description of test [2]: AP1 Signaling Pathway (AID 357).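 Also: ME-180 reporter cells stimulated with EGF at its EC50 level; % is scaled to controls: 0 for no effect and ±100 for the full control effect.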 Particulars: ME-180 AP-1-bla reporter, EGF-induced, beta-lactamase ratio, 5 h; at 7.69 µM (top of the series) unless noted. A digest of the protocol: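 First, ME-180 AP-1-bla cells were cultured overnight at 37 °C in low-serum Opti-MEM. Next, titrated compounds with EC50 EGF were incubated 5 hours. Finally, CCF4 was added for 2.5 hours and the 460/530 nm ratio recorded.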

Test [3] addresses Cytochrome P450 1A2 (Homo sapiens) (UniProt P05177). The test can be described thus: p450-cyp1a2 (AID 410; calls by dose curve; also: potency is read from the fitted curve at half-maximal effect;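 as to activity change, negative = inhibition: -100% = full effect of reference inhibitor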). To be noted: recombinant CYP1A2, luciferin-ME demethylation, luminescence; series mostly up to 57 µM. The procedure, abridged: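 Inhibition was calculated relative to 57 uM furafylline (full inhibition). The reaction used human CYP1A2 at 20nM with Luciferin-ME at its Km, 100uM, driven by an NADPH-regenerating system for 60 min at room temperature.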

Test [4] can be described thus: NFAT Signaling Pathway (AID 444).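 Also: carbachol stimulus at about its EC50 of 1 µM final; % is scaled to controls: 0 for no effect and ±100 for the full control effect.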 To be noted: Jurkat NFAT-bla M1, carbachol, beta-lactamase ratio, 5 h; at 7.69 µM (top of the series) unless noted. A digest of the protocol: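 Read-out: CCF4 FRET ratio (460 nm/530 nm) after 1 h RT dye loading, used for %activity and AC50 from titration series. Cells: Jurkat NFAT-β-lactamase/M1 line, treated with compound plus 1 uM carbachol for 5 h, 37 °C.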

The nature of test [5]: Stat Signaling Pathway (AID 446).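 Also: ME-180 cervical cancer cells given 40 pM IL-6 alongside compound; SIE-controlled beta-lactamase reporter measured as 460/530 nm FRET emission ratio; % is scaled to controls: 0 for no effect and ±100 for the full control effect.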 To be noted: ME-180 SIE beta-lactamase reporter, IL-6 stimulated, 5 h; at 7.69 µM (top of the series) unless noted. The procedure, abridged: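 ME-180 SIE-bla cells; overnight plating; cpd + IL-6 40 pM, 5 h, 37 C; LiveBLAzer 2.5 h RT; 460/530 nm emission ratio. Normalized to 300 pM IL-6 and 125 nM JAK inhibitor controls.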
For test [6], the target named is Glucocorticoid receptor (Homo sapiens) (UniProt P04150). The test can be described thus: GR-EFC Redistribution (AID 451; calls by dose curve; also: potency is read from the fitted curve at half-maximal effect). Particulars: CHO-K1 GR-EFC translocation, beta-gal luminescence, 2 h. The procedure, abridged: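 Translocation of GR-ED fusion to nuclear EA restores b-gal, read by luminescence after 1 h room-temperature detection. Engineered CHO-K1 biosensor cells, 1,000/well, exposed 2 h at 37 C to titrations up to 46 uM final.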
Glucocorticoid receptor (Homo sapiens), sequence (P04150 whole entry, looked up, the tested form may be a part): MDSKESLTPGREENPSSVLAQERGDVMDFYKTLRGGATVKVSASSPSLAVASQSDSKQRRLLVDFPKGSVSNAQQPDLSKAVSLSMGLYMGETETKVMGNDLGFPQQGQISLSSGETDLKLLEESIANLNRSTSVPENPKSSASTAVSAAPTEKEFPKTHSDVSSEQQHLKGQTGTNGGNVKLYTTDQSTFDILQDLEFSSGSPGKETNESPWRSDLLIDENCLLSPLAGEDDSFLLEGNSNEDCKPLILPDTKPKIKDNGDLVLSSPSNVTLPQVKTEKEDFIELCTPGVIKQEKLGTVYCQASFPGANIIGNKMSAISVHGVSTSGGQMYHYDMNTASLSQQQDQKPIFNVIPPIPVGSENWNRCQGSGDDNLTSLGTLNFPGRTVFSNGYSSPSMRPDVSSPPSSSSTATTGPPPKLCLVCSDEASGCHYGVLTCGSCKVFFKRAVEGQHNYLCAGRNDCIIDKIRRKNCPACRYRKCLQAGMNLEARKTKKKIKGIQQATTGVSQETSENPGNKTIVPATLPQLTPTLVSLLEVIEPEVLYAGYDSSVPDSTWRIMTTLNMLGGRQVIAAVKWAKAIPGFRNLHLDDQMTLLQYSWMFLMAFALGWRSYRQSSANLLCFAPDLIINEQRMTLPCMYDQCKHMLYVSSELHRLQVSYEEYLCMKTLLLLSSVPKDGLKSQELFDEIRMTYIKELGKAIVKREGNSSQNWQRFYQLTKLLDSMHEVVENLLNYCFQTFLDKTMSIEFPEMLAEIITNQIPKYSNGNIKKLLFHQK

Test [7] has as its target Mitogen-activated protein kinase 10 (Mus musculus) (UniProt Q61831). In words: JNK3 AlphaScreen Assay (AID 530).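 Also: kinase came from lysate of stimulated human HepG2 cells; signal reports phosphorylation of biotinylated GST-cJun 1-79 at Ser73 with 10 µM ATP; % is scaled to controls: 0 for no effect and ±100 for the full control effect.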 Particulars: JNK3 lysate, c-Jun phosphorylation; series mostly up to 57.1 µM. A digest of the protocol:
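Room-temperature AlphaScreen kinase assay; pre-activated HepG2 lysate as JNK3 source, biotin-GST-cJun(1-79) substrate, 10 uM ATP, compound 15 min preincubation.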
On the technique in general: In Alpha technology, singlet oxygen from a donor bead excites a nearby acceptor bead.

The target in test [8] is 3',5'-cyclic-AMP phosphodiesterase 4B (Homo sapiens) (UniProt Q07343). In words: qHTS Assay for Inhibitors of PDE-IV (AID 607; active = well fitted activation curve with a large enough effect in the main read-out, with a control signal flat, not every such curve was filed as active; also: % of control where 0% means no effect). To be noted: HEK293 ACTOne CNG channel cells, membrane potential fluorescence; series mostly up to 22.9 µM. A digest of the protocol: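 ACTOne HEK293 cells carry a modified cAMP-gated CNG channel and express endogenous PDE4; plated 1000 cells/well, compounds up to 22.9 uM final. Membrane-potential dye fluorescence (ex 535/em 590) was read; parental cells received 10 uM forskolin + 100 uM RO 20-1724.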
3',5'-cyclic-AMP phosphodiesterase 4B (Homo sapiens), sequence (Q07343 whole entry, looked up): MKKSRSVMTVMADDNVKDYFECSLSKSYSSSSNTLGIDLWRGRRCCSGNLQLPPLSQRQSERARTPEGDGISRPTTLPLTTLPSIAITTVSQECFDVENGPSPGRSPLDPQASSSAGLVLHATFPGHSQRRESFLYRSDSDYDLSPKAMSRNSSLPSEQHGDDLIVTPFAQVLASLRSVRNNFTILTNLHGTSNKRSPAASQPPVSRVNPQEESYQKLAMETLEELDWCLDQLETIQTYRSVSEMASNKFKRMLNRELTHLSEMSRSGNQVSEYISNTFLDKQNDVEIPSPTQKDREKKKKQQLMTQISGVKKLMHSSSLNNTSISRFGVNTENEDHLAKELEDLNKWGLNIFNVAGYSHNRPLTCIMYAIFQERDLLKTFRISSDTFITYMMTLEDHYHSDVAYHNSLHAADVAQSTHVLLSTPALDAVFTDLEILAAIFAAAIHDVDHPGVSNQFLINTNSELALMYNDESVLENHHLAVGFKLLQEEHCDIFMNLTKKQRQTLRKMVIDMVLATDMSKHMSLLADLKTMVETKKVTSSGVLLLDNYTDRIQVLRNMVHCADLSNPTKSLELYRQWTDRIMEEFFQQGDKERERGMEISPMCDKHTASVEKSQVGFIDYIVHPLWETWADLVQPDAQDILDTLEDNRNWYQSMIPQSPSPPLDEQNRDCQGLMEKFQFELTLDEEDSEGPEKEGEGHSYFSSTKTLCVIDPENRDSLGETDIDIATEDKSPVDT

The nature of test [9]: qHTS Assay for Lipid Storage Modulators (AID 1519; calls by dose curve). To be noted: Drosophila S3 cells, BODIPY lipid droplet/cell ratio, laser cytometry, cells loaded with oleic acid; for activity change, negative = inhibition: at 57.5 µM (top of the series). A digest of the protocol: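 Cells seeded at 5,000 per well were treated with compounds over a concentration series and loaded with oleic acid (400 uM, as added). Lipid droplet fluorescence (488 nm excitation, 500-530 nm channel) was read by laser-scanning cytometry and normalized to 20 uM Triacsin C.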

Test [10] can be described thus: Primary qHTS for small molecule stabilizers of the endoplasmic reticulum resident proteome: Secreted ER Calcium Modulated Protein (SERCaMP) assay (AID 1508630; active = well fitted curve in the direction sought with a large enough effect; an effect the other way counts as inactive or inconclusive; also: % is scaled to controls: 0 for no effect and ±100 for the full control effect). Particulars: SH-SY5Y GLuc-SERCaMP (Gaussia luciferase released on ER calcium loss) secretion, thapsigargin, luminescence; series mostly up to 38.4 µM. A digest of the protocol:
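GLuc-SERCaMP-expressing SH-SY5Y cells, pretreated 16 h with compound, are challenged with thapsigargin to empty ER calcium stores; after 4 h, coelenterazine is added directly to the medium and luminescence is imaged.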
On the technique in general: Quantitative high-throughput screening tests each substance at several concentrations.

The target of test [11] is Cytochrome P450 2C9 (Homo sapiens) (UniProt P11712). In words: qHTS Assay for Inhibitors and Substrates of Cytochrome P450 2C9 (AID 883; active = well fitted curve in the direction sought with a large enough effect; an effect the other way counts as inactive or inconclusive; also: % is scaled to controls: 0 for no effect and ±100 for the full control effect; nearly all actives have a fitted effect of over 60% in size). To be noted: recombinant CYP2C9, luciferin-H luminescence, 60 min; series mostly up to 57.1 µM. The procedure, abridged:
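Luminescent read-out of deoxyluciferin hydroxylation, normalized to 57uM sulphaphenazole (AC100). Reaction: 10nM enzyme, 100uM Luciferin-H (equal to KM), 25mM KPO4, 10 min compound preincubation, then 60 min with NADPH regeneration, both at 37C.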

Test [12] concerns the target Cytochrome P450 3A4 (Homo sapiens) (UniProt P08684). The test can be described thus: qHTS Assay for Inhibitors and Substrates of Cytochrome P450 3A4 (AID 884; active = well fitted curve in the direction sought with a large enough effect; an effect the other way counts as inactive or inconclusive; also: nearly all actives have a fitted effect of over 50% in size; also: potency is read from the fitted curve at half-maximal effect). To be noted: recombinant CYP3A4, Luciferin-PPXE luminescence; series mostly up to 57.1 µM. The procedure, abridged:
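20 nM human CYP3A4 with 25 uM Luciferin-PPXE (at KM) in 200 mM KPO4, preincubated 10 min with compound; NADPH regeneration started a 60 min RT reaction. Luciferin detected by luminescence, normalized to 57 uM ketoconazole as full inhibition.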

Test [13] deals with Cytochrome P450 2D6 (Homo sapiens) (UniProt P10635). In words: qHTS Assay for Inhibitors and Substrates of Cytochrome P450 2D6 (AID 891; active = well fitted curve in the direction sought with a large enough effect; an effect the other way counts as inactive or inconclusive;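 also: luciferin methyl ether substrate demethylated by CYP2D6 with NADPH regeneration; % is scaled to controls: 0 for no effect and ±100 for the full control effect; nearly all actives have a fitted effect of over 60% in size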). Particulars: recombinant CYP2D6, luciferin-ME EGE luminescence; series mostly up to 57.1 µM. The procedure, abridged: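 Human CYP2D6 (5 nM) with 30 uM Luciferin-ME EGE (at Km) in 100 mM KPO4, compound preincubated 10 min, then NADPH regeneration system for 60 min at room temperature. Luciferin read by luminescence; normalized to 1.43 uM quinidine.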
Cytochrome P450 2D6 (Homo sapiens), sequence (P10635 whole entry, looked up): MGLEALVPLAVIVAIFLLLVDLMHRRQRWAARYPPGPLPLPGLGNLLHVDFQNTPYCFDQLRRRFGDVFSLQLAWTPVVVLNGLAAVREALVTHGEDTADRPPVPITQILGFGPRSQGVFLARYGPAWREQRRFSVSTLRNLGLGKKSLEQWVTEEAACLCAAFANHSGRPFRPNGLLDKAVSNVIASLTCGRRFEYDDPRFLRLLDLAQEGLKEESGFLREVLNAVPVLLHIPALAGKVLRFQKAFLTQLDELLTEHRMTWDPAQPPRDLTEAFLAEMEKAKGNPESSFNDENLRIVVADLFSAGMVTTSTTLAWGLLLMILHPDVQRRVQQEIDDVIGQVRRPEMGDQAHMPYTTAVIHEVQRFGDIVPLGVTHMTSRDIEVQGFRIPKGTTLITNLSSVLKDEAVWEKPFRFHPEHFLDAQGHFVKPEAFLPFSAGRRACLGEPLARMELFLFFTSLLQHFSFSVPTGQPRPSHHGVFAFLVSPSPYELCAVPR

For test [14], the target named is Cytochrome P450 2C19 (Homo sapiens) (UniProt P33261). The test can be described thus: qHTS Assay for Inhibitors and Substrates of Cytochrome P450 2C19 (AID 899; active = well fitted curve in the direction sought with a large enough effect; an effect the other way counts as inactive or inconclusive; also: % is scaled to controls: 0 for no effect and ±100 for the full control effect; nearly all actives have a fitted effect of over 60% in size). To be noted: recombinant CYP2C19, luciferin-H EGE luminescence; series mostly up to 57.1 µM. A digest of the protocol:
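Luminescence readout of luciferin formed from 10uM Luciferin-H EGE (KM level) by 5 nM CYP2C19 in 50mM KPO4. 60 min NADPH-driven reaction at 37C after 10 min compound preincubation; data scaled to 57uM ketoconazole inhibition.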

The target of test [15] is Cytochrome P450 3A4 (Homo sapiens) (UniProt P08684). The test can be described thus: qHTS Assay for Activators of Cytochrome P450 3A4 (AID 885; active = well fitted curve in the direction sought with a large enough effect; an effect the other way counts as inactive or inconclusive; also: nearly all actives have a fitted effect of over 65% in size; also: potency is read from the fitted curve at half-maximal effect). To be noted: recombinant CYP3A4, Luciferin-PPXE luminescence, 60 min; series mostly up to 57.1 µM. A digest of the protocol: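 20nM CYP3A4 + 25uM Luciferin-PPXE (=KM), 200mM KPO4; cpd 10 min RT; NADPH regen, 60 min RT; stop w/ detection buffer, 20 min; luminescence. Normalized to 57 uM ketoconazole.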
Cytochrome P450 3A4 (Homo sapiens), sequence (P08684 whole entry, looked up): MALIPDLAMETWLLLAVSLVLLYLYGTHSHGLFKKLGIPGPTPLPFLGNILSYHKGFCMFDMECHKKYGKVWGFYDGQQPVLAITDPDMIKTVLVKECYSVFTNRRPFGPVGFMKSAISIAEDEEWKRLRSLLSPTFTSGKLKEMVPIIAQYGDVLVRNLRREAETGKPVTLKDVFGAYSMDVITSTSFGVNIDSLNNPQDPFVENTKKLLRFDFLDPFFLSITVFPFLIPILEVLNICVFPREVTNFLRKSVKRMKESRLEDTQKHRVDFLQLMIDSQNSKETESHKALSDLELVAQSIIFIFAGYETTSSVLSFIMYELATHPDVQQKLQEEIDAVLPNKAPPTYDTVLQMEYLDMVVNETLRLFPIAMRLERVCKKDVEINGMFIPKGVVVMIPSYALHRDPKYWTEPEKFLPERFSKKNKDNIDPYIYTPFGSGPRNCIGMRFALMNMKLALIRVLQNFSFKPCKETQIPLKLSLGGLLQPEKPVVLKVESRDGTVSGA

The mark [16] stands for this setting: measured here: cell count channel max response.
Setting [17] is: measured here: lipid channel max response.

Cytochrome P450 1A2 (Homo sapiens), sequence (P05177 whole entry, looked up): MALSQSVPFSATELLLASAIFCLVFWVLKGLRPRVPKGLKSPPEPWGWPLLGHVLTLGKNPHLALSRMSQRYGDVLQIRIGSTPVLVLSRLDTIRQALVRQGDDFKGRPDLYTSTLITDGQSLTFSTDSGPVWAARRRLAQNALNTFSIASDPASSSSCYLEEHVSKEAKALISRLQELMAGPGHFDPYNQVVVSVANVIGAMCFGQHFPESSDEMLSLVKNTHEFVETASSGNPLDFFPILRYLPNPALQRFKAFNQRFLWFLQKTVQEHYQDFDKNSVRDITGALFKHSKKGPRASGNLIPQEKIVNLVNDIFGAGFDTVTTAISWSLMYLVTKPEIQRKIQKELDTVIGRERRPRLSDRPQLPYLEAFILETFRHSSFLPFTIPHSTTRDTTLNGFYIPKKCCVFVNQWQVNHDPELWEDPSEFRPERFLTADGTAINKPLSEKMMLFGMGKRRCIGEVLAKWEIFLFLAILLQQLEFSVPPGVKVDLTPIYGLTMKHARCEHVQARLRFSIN
Lysosomal acid glucosylceramidase (Homo sapiens), sequence (P04062 whole entry, looked up): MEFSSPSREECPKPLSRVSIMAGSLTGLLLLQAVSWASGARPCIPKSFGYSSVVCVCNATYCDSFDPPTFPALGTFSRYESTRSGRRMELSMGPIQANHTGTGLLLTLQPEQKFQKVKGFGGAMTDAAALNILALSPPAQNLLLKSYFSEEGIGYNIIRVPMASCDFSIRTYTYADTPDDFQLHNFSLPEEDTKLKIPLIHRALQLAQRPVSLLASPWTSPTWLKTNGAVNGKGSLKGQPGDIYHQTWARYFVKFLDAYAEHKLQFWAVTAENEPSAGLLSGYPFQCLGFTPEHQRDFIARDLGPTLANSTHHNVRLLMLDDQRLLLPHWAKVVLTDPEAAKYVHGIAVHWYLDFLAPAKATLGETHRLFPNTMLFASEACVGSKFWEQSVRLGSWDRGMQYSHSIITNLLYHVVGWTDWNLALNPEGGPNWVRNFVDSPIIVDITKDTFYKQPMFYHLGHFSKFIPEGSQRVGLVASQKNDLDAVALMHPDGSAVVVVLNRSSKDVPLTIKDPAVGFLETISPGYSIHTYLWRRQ
Cytochrome P450 2C9 (Homo sapiens), sequence (P11712 whole entry, looked up): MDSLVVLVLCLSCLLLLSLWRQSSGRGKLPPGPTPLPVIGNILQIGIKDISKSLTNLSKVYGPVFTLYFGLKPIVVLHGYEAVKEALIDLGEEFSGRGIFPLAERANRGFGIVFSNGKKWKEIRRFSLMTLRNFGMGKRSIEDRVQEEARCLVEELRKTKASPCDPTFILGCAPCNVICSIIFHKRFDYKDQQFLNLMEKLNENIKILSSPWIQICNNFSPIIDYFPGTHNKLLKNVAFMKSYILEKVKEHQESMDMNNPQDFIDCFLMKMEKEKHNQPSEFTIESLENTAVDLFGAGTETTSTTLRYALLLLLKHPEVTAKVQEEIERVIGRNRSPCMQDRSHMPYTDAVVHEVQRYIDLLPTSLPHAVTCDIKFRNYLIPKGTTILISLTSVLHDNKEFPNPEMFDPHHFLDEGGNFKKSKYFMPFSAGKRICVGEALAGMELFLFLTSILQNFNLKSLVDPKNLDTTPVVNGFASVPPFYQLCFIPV
Cytochrome P450 2C19 (Homo sapiens), sequence (P33261 whole entry, looked up): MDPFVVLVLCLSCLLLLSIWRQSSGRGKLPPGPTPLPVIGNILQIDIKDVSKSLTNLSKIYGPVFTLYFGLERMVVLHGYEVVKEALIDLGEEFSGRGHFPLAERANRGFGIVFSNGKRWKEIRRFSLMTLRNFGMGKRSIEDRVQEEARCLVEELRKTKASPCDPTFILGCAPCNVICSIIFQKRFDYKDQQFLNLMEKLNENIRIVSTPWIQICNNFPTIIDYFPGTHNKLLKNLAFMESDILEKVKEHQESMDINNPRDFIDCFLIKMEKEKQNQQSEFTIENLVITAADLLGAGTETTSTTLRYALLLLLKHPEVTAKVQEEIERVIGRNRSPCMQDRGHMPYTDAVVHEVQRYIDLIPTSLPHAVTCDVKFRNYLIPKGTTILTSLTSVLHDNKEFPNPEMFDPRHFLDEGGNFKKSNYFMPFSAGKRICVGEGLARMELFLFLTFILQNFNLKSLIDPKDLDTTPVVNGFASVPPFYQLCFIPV

For the compound `O=C(c1csnn1)N1CCC[C@@]2(CCN(c3ncccn3)C2)C1`, the Potency is > 11.4 µM (inactive) in test [1], 12.6 µM (active) in test [3] and > 46 µM (inactive) in test [6]. In addition, the activity change, negative = inhibition in [2] is -0.372% (inactive); in test [4], 8.43% (inactive); in test [9] it was 7.22% (inactive). In addition, in test [5], the activity, negative = inhibition is 1.56% (inactive). Besides, the call in test [7] was inactive. Besides, the Potency result in [8] and in [10] was “inactive” in each case. Also, the values for the max response in test [9] (setting [16]) and in test [9] (setting [17]) were 8.99% and 21.1%, respectively.

For `CC(C)NC(=O)N1CC[C@@]2(CCCN(C(=O)Oc3ccccc3)C2)C1`, the Potency in test [1] was > 11.4 µM (inactive); in [6], > 46 µM (inactive). Moreover, the activity change, negative = inhibition in test [2] was 6.59% (inactive); in test [4], -15.6% (inactive); in test [9] it was 1.37% (inactive). Besides, the Potency entry in test [3], in test [8], in test [11], in test [12], in test [13] and in test [14] was “inactive” each time. In addition, the Potency entry in test [10] is “inactive”. In addition, the activity, negative = inhibition in [5] is -4.24% (inactive). The outcome in test [7] was inactive. Further, the max response in test [9] (setting [16]) was determined as 8.74%; in test [9] (setting [17]), 17.3%.

`COc1ccccc1CN1CCCC2(CCN(S(C)(=O)=O)CC2)C1`: the Potency in test [1] is > 11.4 µM (inactive); in test [6] it was > 46 µM (inactive). Besides, the results for the activity change, negative = inhibition in test [2], in test [4] and in test [9] were -4.49% (inactive), -28.3% (inactive) and 2.11% (inactive), respectively. Besides, the Potency result in test [3], in test [8] and in [10] was “inactive” throughout. Besides, in test [5], the activity, negative = inhibition is 6.82% (inactive). Further, the compound was called inactive in test [7]. Besides, the figures for the max response in [9] (setting [16]) and in test [9] (setting [17]) were -15.8% and -12.2%, respectively.

Turning to `COCC(=O)N1CCC2(CC1)CCN(C(c1ccccc1)c1ccccc1)CC2`, the Potency in test [1] was > 11.4 µM (inactive); in test [6], > 46 µM (inactive); in test [15], 25.1 µM (active). Moreover, the activity change, negative = inhibition in test [2] is -2.73% (inactive); in test [4] it was -16.3% (inactive); in test [9] it was 1.77% (inactive). The Potency entry in test [3], in [8], in [12] and in [10] was “inactive” in each case. In test [5], the activity, negative = inhibition is 1.17% (inactive). For the same compound, the call in test [7] was inactive. Further, the max response in test [9] (setting [16]) came to 1.52%; in test [9] (setting [17]) it was 5.9%.

Take `O=C(c1cnccn1)N1CCC[C@@]2(CCN(c3ccccc3)C2)C1`: the Potency in test [1] was > 11.4 µM (inactive); in test [3], 15.8 µM (active); in test [6], > 46 µM (inactive); in test [12], 7.94 µM (active). For the same compound, the activity change, negative = inhibition in test [2] is -15.8% (inactive); in [4], -3.48% (inactive); in test [9] it was -0.338% (inactive). Moreover, the activity, negative = inhibition in test [5] is -3.78% (inactive). For the same compound, in [7], the call was inactive. Further, the Potency entry in test [8], in test [15] and in test [10] was “inactive” each time. Further, the results for the max response in test [9] (setting [16]) and in [9] (setting [17]) were 17% and 18.8%, respectively.

Consider `O=C(c1ccco1)N1CCC2(CC1)CN(c1ccc(-c3ccccc3)cc1)C2`, for which the Potency in test [1] is > 11.4 µM (inactive); in test [3], 1 µM (active); in test [6] it was > 46 µM (inactive); in test [15] it was 3.98 µM (active). Moreover, the activity change, negative = inhibition in test [2] was -23.8% (inactive); in test [4] it was -4.82% (inactive); in [9], 2.85% (inactive). Besides, the activity, negative = inhibition in test [5] was -21.1% (inactive). The outcome in test [7] was inactive. Besides, the Potency entry in test [8], in test [12] and in [10] was “inactive” throughout. The max response was -15.3% in [9] (setting [16]) and -11.7% in test [9] (setting [17]).

Consider `CC(=O)N1CCC2(CC1)CN(Cc1ccccc1)C2`, for which the Potency in test [1] is > 11.4 µM (inactive); in [6], > 46 µM (inactive). Further, the activity change, negative = inhibition is 9.85% (inactive) in [2], 0.306% (inactive) in test [4] and -0.469% (inactive) in [9]. Further, the Potency result in test [3], in test [8] and in test [10] was “inactive” each time. Moreover, the activity, negative = inhibition in test [5] was -5.51% (inactive). Moreover, the call in test [7] was inactive. For the same compound, the max response in test [9] (setting [16]) was -1.63%; in [9] (setting [17]), -1.86%.
